Rows were chosen to be rich in hits. Some 3.3% of all compounds tested hit in one or more screens of this group.
AmpC detergent: AmpC beta-lactamase inhibition with detergent present | 0.041% of 370,000 active | Potency, µM (top dose mostly 114 µM), for the others: at the highest dose activity change, negative = inhibition, actives largely listed as inhibitors | AmpC hydrolysis of nitrocefin, absorbance 480 nm, 0.01% Triton;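 note: 0% = no-compound wells and -100% = no-enzyme wells; nearly all actives have a fitted effect of over 25% in size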
Target sequence (P00811 whole entry, looked up): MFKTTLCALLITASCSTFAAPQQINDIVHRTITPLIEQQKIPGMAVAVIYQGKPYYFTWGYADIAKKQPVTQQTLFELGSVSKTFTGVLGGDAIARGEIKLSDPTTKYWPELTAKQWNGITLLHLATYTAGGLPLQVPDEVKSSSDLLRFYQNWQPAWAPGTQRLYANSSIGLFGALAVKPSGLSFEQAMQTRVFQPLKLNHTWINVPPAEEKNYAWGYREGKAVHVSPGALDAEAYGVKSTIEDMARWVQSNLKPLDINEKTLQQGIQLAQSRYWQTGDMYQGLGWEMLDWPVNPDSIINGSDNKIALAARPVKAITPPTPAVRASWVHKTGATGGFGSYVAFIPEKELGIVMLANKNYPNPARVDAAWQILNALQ
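20 mM phosphate pH 7.0 + 0.01% (detergent screen) or 0.0001% Triton X-100; 5.3 nM AmpC reagent; cpd preinc 15 min RT; nitrocefin (800 uM stock) to start; A480 q20 s × 4 min; Activity was normalised to no-enzyme and no-compound control wells.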
AmpC no deterg: AmpC beta-lactamase inhibition without detergent; P00811; AmpC nitrocefin hydrolysis, absorbance 480 nm, 0.0001% Triton; Potency, µM (top dose mostly 57.1 µM), inactives show top-dose activity change, negative = inhibition, most hits filed as inhibitors; 0.52% of 330,000 active; AID 485341;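 note: plate controls were no compound for no effect and no enzyme for full effect; nearly all actives have a fitted effect of over 20% in size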
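AmpC (5.3 nM in the dispensed reagent) in 20 mM phosphate pH 7.0 with 0.01% (detergent screen) or 0.0001% Triton X-100 was preincubated with compounds for 15 min at room temperature. Nitrocefin was then added from an 800 uM solution, and hydrolysis was followed at 480 nm.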
RE007 growth inh: less growth of the S. pombe RE007 Vpr strain; AID 651644; S. pombe RE007 Vpr strain, BacTiter-Glo ATP luminescence, 24 h; 0.21% of 360,000 active; Potency, µM (titrated, usually from 92.2 µM), for inactives: at the top dose activity change, negative = less growth, hits mostly inhibitors; active = well fitted falling curve with a large enough effect; inconclusive = small, poorly fitted or top-dose-only effect; inactive = no such curve, though single readings can be large or run the other way; note: % is set by controls: 0 for no effect and ±100 for the full control effect; nearly all actives have a fitted effect of over 50% in size
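Fission yeast strain RE007, carrying one chromosomally integrated HIV-1 vpr copy, was seeded at OD 0.01 in PMG+AL medium with 23 nL pinned compound. After 24 h at 30 °C and 99% humidity, viability was read by BacTiter-Glo luminescence.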
Sm TGR block: S. mansoni TGR enzyme inhibition; 3% of 360,000 active; Potency, µM (highest dose often 114 µM), without a hit: at the top dose activity change, negative = inhibition, usual class: inhibitors; purified TGR, DTNB reduction, TNB absorbance 405 nm; Q962Y6; note: % is set by controls: 0 for no effect and ±100 for the full control effect; nearly all actives have a fitted effect of over 60% in size
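Kinetic colorimetric format: TGR-catalysed, NADPH-driven DTNB reduction monitored via TNB absorbance. Enzyme dispensed at 20 nM; compound exposure 15 min at room temperature before reaction start.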
TbPYK inhibitor: T. brucei pyruvate kinase inhibition; Potency, µM (doses to about 76.8 µM), for inactives: top-dose activity, negative = inhibition, hits mostly inhibitors; 0.12% of 410,000 active; Q57TT1; TbPYK enzyme, Kinase-Glo Plus ATP luminescence, 45 min; note: % is set by controls: 0 for no effect and ±100 for the full control effect; nearly all actives have a fitted effect of over 50% in size
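ADP (130 uM final) triggers the TbPYK reaction after compound addition; incubation is 45 min at room temperature. Kinase-Glo Plus is then added and luminescence imaged. Normalized data are fitted to concentration-effect curves.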
SARS PLP yeast: blocks SARS-CoV papain-like protease in a yeast assay | S. cerevisiae expressing SARS-CoV PLpro, growth rescue | Potency, µM (series often up to 32.9 µM), without a hit: at the highest dose activity, positive = growth rescue, usual class: activators | 0.19% of 330,000 active | AID 485353; calls by dose curve; note: 0% is about no effect; nearly all actives have a fitted effect of over 55% in size
Numbers without * were called inactive; ? = inconclusive; . = no result shown; ! = repeats disagree; [ ] = dose if it differs, or a comment. Unless noted, calls come from the whole dose curve; as a rule, active = well fitted curve in the direction sought with a large enough effect; inconclusive = small, poorly fitted or top-dose-only effect, or another doubt; inactive = no such curve, though single readings can be large; an effect the other way counts as inactive or inconclusive. Potency is the fitted concentration of half-maximal effect.

SMILES	AmpC detergent	AmpC no deterg	RE007 growth inh	Sm TGR block	TbPYK inhibitor	SARS PLP yeast
Cc1ccc(NC(=O)CSc2nn(-c3ccccc3)c(=S)s2)cc1S(=O)(=O)N(C)C	-19%	28µM*	.	-1%	-12%	0%
Cc1cccc(N(Cc2cc3ccc(C)cc3[nH]c2=O)C(=O)c2ccco2)c1	12%	-10%	-6%	4.5µM*	-24%	0%
CCCc1cc(C(=O)Nc2cccc(C(C)=O)c2)no1	3%	-7%	0%	6%	1%	-18%
CC(OC(=O)c1ccc(NS(=O)(=O)c2ccc3[nH]c(=O)[nH]c3c2)cc1)C(=O)Nc1ccc(Cl)cc1 (stereo not given)	-13%	-42%	-8%	-5%	-2%	0%
S=C(NCc1cccs1)Nc1cccc(Cl)c1	-1%	-32%	-9%	-21%	4%	-17%
Cc1ccc(S(=O)(=O)/N=C2\C=C(NS(=O)(=O)c3ccccc3)C(=O)c3ccccc32)cc1	.	.	-8%	.	?	.
O=C(NC1CCCC1)C(=O)N(Cc1cccnc1)C(C(=O)NC1CCCC1)c1ccco1 (stereo not given)	4%	-10%	6%	.	-1%	0%
CSc1nnc(-c2ccco2)c(-c2ccco2)n1	0%	-21%	-24%	1µM*	?	-3%
O=C(N/N=C/c1ccoc1)c1ccc(Cl)cc1	7%	32%	11%	45µM*	6%	2%
Cc1nc(-c2ccc(Cl)cc2)sc1CCNC(=O)C(=O)Nc1ccc(F)cc1F	?	.	.	17%	-21%	.
COc1ccc(OC)c(S(=O)(=O)ON2C(=O)c3ccccc3C2=O)c1	40µM*	?	16%	0.63µM*	-28%	-2%
CCC1c2ccc(C)n2CCN1C(=O)Nc1ccccc1C(=O)OC (stereo not given)	5%	156%	4%	-32%	-11%	-5%
CN(c1ccccc1)S(=O)(=O)c1ccc(NC(=O)c2cc(=O)c3ccccc3o2)cc1	8%	.	.	4%	8%	.
Cc1cc(C)n(-c2nc3ccccc3c(=O)n2OCc2ccc(F)cc2)n1	32µM*	45%	-7%	-9%	-5%	-5%
COC12C(COC(N)=O)C3=C(C(=O)C(C)=C(N)C3=O)N1CC1C2N1C (stereo not given)	6%	-20%	5%	13µM*	4%	4%
O=C1CCCN1CCCNC(=S)Nc1ccc(Cl)cc1Cl	6%	-32%	15%	89µM*	-2%	0%
O=C1CC(Sc2ccc(Cl)cc2)C(=O)N1c1ccc2c(c1)OCCO2 (stereo not given)	5%	-4%	-21%	4µM*	-4%	-7%
c1ccc(-c2ccc(-n3ccnc3)cc2)cc1	?	-7%	28µM*	-44%	-7%	-11%
COc1ccc(C(=O)C2CCCN(Cc3ccccn3)C2)c(OC)c1 (stereo not given)	1%	31%	-23%	-14%[57.1 µM]	1%	1%
CCCCNC(=O)CS(=O)Cc1nc(-c2cccs2)oc1C (stereo not given)	?	-18%	-7%	6.3µM*	-12%	3%
Cc1ccc(-n2c(O)c(/C=N/NC(=O)c3ccncc3)c(=O)[nH]c2=O)cc1C	-3%	-25%	-9%	-29%	-19%	-15%
CCOC(=O)C1=C(CS(=O)(=O)c2ccccc2)NC(=O)NC1c1ccccc1OCC (stereo not given)	0%	-6%	-2%	25µM*	1%	8%
COC(=O)C1=C(C)N(C(C)C)C(=O)C1(NC(=O)c1ccc(C(C)(C)C)cc1)C(F)(F)F (stereo not given)	0%	.	.	9%	0%	.
CC(C)CC(OC(=O)c1ccco1)C(=O)NC1CCCCC1 (stereo not given)	32µM*	13%	2%	-10%	-2%	-5%
Cc1ccc(N(C(=O)CCl)C(C(=O)NC2CCCCC2)c2cccnc2)cc1C (stereo not given)	-6%	175%	3%	14µM*	-5%	-6%
SMILES	AmpC detergent	AmpC no deterg	RE007 growth inh	Sm TGR block	TbPYK inhibitor	SARS PLP yeast
Cc1cc(C)nc(NS(=O)(=O)c2ccc(NC(=S)NC(=O)C(C)(C)C)cc2)n1	1%	-33%	-22%	?	4%	4%
CC(=O)NCc1c(Cl)cccc1-n1cccc1	1%	-9%	10%	-11%	0%	10µM*
COc1ccc(Cc2nc(-c3ccc(-n4cccc4)cc3)no2)cc1OC	0%	8.9µM*	-5%	-2%	-3%	-7%
COc1cc(OC)c(NC(=O)N2CCCn3nc(C)cc32)cc1Cl	8%	.	.	8%	-9%	.
Cc1cc(Cn2nnnc2-c2ccncc2)cc(C)c1O	-11%	-1%	6%	2.5µM*	3%	-1%
Cc1ccc(CN2CCCn3nc(C(=O)NCCc4cccc(C)c4)cc3C2=O)cc1	0%	.	.	0%	0%	.
Nc1c(C(=O)Nc2ccccc2Cl)c2ccccn2c1C(=O)c1ccc(Cl)cc1	20%	.	.	12%	-4%	.
CCOC(=O)c1c(C)c(C(=O)NCCc2ccc(OC)cc2)c(C)n1CC	7%	.	.	22µM*	-5%	.
CCOC(=O)N/N=C(C)/C=C/c1ccco1	-12%	-6%	-27%	32µM*	-14%	4%
CCc1cc2c(=O)n(Cc3ccco3)c(SCC(=O)N(C)C3CCS(=O)(=O)C3)nc2s1 (stereo not given)	-7%	33%	3%	32µM*	?	-2%
CCc1ccc(C2CC(=O)c3c([nH]c(C(=O)OC4CCCC4)c3C)C2)cc1 (stereo not given)	-3%	.	.	-2%	-1%	.
Cc1ccc(NC(=O)c2cc(N3C(=O)C=CC3=O)ccc2Cl)cc1C	-3%	-51%	10µM*	0.79µM*	?	-99%
COc1ccc(-c2cc(C(F)(F)F)nc(SCCC(=O)Nc3ccc(O)cc3)n2)cc1	19%	.	.	-2%	0%	.
COc1ccc(Br)cc1/C=N/N1C(=O)CSC1=S	?	28µM*	-7%	-36%	-4%	-2%
O=C(NC(=S)Nc1ccccc1Br)c1cccnc1	-11%	-4%	1%	18µM*	5%	0%
CC(C)C(=O)Nc1cccc(S(=O)(=O)NC2=NCCC2)c1	.	.	0%	.	0%	.
COc1ccc(-c2cc(C(F)(F)F)n3ncc(C(=O)NCc4ccco4)c3n2)cc1	1%	-13%	?	45µM*	-6%	-3%
O=C(O)c1ccccc1NS(=O)(=O)c1cccc(C(F)(F)F)c1	?	-44%	3%	14%	-1%	9%
